Measurements published in PubChem BioAssay AID1159580 (chemical genetic matrix, 2015).
The campaign covered roughly 5,500 compounds. About 2,000 (36%) were called active. Roughly 18% stayed inconclusive and do not appear here. Cut-off read from the data, not from the text of the source: active = normalized growth mostly below about 0.91 (no sharp cut-off); inconclusive = no clear call, values can overlap the other calls; inactive = mostly above about 0.92. The list shows a part of the results.

Assay: chemical genetic growth profiling, strain panel (AID 1159580);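 note: tested at 20 µM; growth read once vehicle control cultures reached saturation at 30 °C; 1 = growth at the plate median or of vehicle wells; lower values mean less growth of the strain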
Conditions: growth OD

Measured: normalized growth

COc1ccc(-c2cc(=O)c3c(OC)cc(OC)cc3o2)cc1
inactive: S. cerevisiae deletion strains, locus YAL013W, strain DEP1, stronger effect = lower value 0.981 | S. cerevisiae deletion strains, locus YBR021W, strain FUR4, stronger effect = lower value 0.903 | S. cerevisiae deletion strains, locus YBR229C, strain ROT2, stronger effect = lower value 1 | S. cerevisiae deletion strains, locus YCL029C, strain bik1, stronger effect = lower value 1.01 | S. cerevisiae deletion strains, locus YDL035C, strain GPR1, stronger effect = lower value 0.981 | S. cerevisiae deletion strains, locus YDL074C, strain BRE1, stronger effect = lower value 0.905 | S. cerevisiae deletion strains, locus YDL101C, strain DUN1, stronger effect = lower value 0.988 | S. cerevisiae deletion strains, locus YDL134C, strain PPH21, stronger effect = lower value 0.984 | S. cerevisiae deletion strains, locus YDL185W, strain tfp1, stronger effect = lower value 0.996 | S. cerevisiae deletion strains, locus YDL192W, strain arf1, stronger effect = lower value 0.986 | S. cerevisiae deletion strains, locus YDR101C, strain arx1, stronger effect = lower value 0.977 | S. cerevisiae deletion strains, locus YDR150W, strain NUM1, stronger effect = lower value 1 | S. cerevisiae deletion strains, locus YDR162C, strain NBP2, stronger effect = lower value 0.944 | S. cerevisiae deletion strains, locus YDR318W, strain mcm21, stronger effect = lower value 0.973 | S. cerevisiae deletion strains, locus YDR388W, stronger effect = lower value 0.99 | S. cerevisiae deletion strains, locus YDR502C, strain sam2, stronger effect = lower value 0.963 | S. cerevisiae deletion strains, locus YEL061C, strain CIN8, stronger effect = lower value 0.997 | S. cerevisiae deletion strains, locus YER110C, stronger effect = lower value 1.02 | S. cerevisiae deletion strains, locus YER155C, strain BEM2, stronger effect = lower value 0.993 | S. cerevisiae deletion strains, locus YER167W, strain BCK2, stronger effect = lower value 0.989 | S. cerevisiae deletion strains, locus YGL078C, strain dbp3, stronger effect = lower value 1 | S. cerevisiae deletion strains, locus YGL086W, strain mad1, stronger effect = lower value 1 | S. cerevisiae deletion strains, locus YGL248W, strain PDE1, stronger effect = lower value 0.988 | S. cerevisiae deletion strains, locus YGR078C, strain PAC10, stronger effect = lower value 0.948 | S. cerevisiae deletion strains, locus YGR135W, strain pre9, stronger effect = lower value 0.926 | S. cerevisiae deletion strains, locus YGR229C, strain SMI1, stronger effect = lower value 0.873 | S. cerevisiae deletion strains, locus YGR252W, strain gcn5, stronger effect = lower value 0.834 | S. cerevisiae deletion strains, locus YHR030C, strain SLT2, stronger effect = lower value 0.997 | S. cerevisiae deletion strains, locus YHR079C, strain IRE1 (second series), stronger effect = lower value 0.979 | S. cerevisiae deletion strains, locus YHR094C, strain hxt1, stronger effect = lower value 1.01 | S. cerevisiae deletion strains, locus YHR129C, strain ARP1, stronger effect = lower value 0.99 | S. cerevisiae deletion strains, locus YHR200W, strain rpn10, stronger effect = lower value 0.992 | S. cerevisiae deletion strains, locus YIL066C, strain RNR3, stronger effect = lower value 0.965 | S. cerevisiae deletion strains, locus YIL073C, strain SPO22, stronger effect = lower value 0.983 | S. cerevisiae deletion strains, locus YIL125W, strain kgd1, stronger effect = lower value 1.01 | S. cerevisiae deletion strains, locus YIR030C, strain dcg1, stronger effect = lower value 0.993 | S. cerevisiae deletion strains, locus YJL095W, strain BCK1, stronger effect = lower value 0.888 | S. cerevisiae deletion strains, locus YJL134W, strain LCB3, stronger effect = lower value 0.994 | S. cerevisiae deletion strains, locus YJL168C, strain set2, stronger effect = lower value 0.998 | S. cerevisiae deletion strains, locus YJL187C, strain SWE1 (second series), stronger effect = lower value 0.957 | S. cerevisiae deletion strains, locus YJR043C, strain POL32, stronger effect = lower value 0.983 | S. cerevisiae deletion strains, locus YJR075W, strain HOC1, stronger effect = lower value 0.968 | S. cerevisiae deletion strains, locus YKL009W, strain mrt4, stronger effect = lower value 0.987 | S. cerevisiae deletion strains, locus YKL068W, stronger effect = lower value 1.01 | S. cerevisiae deletion strains, locus YKL085W, strain MDH1 (second series), stronger effect = lower value 1.01 | S. cerevisiae deletion strains, locus YKL085W, strain MDH1, stronger effect = lower value 1.01 | S. cerevisiae deletion strains, locus YKL190W, strain CNB1, stronger effect = lower value 0.996 | S. cerevisiae deletion strains, locus YKR001C, strain vps1, stronger effect = lower value 0.996 | S. cerevisiae deletion strains, locus YLR039C, strain RIC1, stronger effect = lower value 1.03 | S. cerevisiae deletion strains, locus YLR058C, strain SHM2, stronger effect = lower value 0.988 | S. cerevisiae deletion strains, locus YLR102C, strain apc9, stronger effect = lower value 0.998 | S. cerevisiae deletion strains, locus YLR262C, strain YPT6, stronger effect = lower value 1.02 | S. cerevisiae deletion strains, locus YLR268W, strain sec22, stronger effect = lower value 0.95 | S. cerevisiae deletion strains, locus YLR330W, strain CHS5, stronger effect = lower value 0.999 | S. cerevisiae deletion strains, locus YLR342W, strain FKS1 (second series), stronger effect = lower value 0.951 | S. cerevisiae deletion strains, locus YLR371W, strain rom2, stronger effect = lower value 1.01 | S. cerevisiae deletion strains, locus YLR418C, strain cdc73, stronger effect = lower value 0.869 | S. cerevisiae deletion strains, locus YML016C, strain PPZ1, stronger effect = lower value 1 | S. cerevisiae deletion strains, locus YML032C, strain rad52, stronger effect = lower value 0.969 | S. cerevisiae deletion strains, locus YML124C, strain tub3, stronger effect = lower value 1 | S. cerevisiae deletion strains, locus YMR078C, strain ctf18, stronger effect = lower value 0.988 | S. cerevisiae deletion strains, locus YMR223W, strain ubp8, stronger effect = lower value 0.972 | S. cerevisiae deletion strains, locus YMR263W, strain SAP30, stronger effect = lower value 0.95 | S. cerevisiae deletion strains, locus YMR307W, strain GAS1, stronger effect = lower value 0.839 | S. cerevisiae deletion strains, locus YNL067W, strain RPL9B, stronger effect = lower value 0.962 | S. cerevisiae deletion strains, locus YNL128W, strain TEP1, stronger effect = lower value 0.981 | S. cerevisiae deletion strains, locus YNL153C, strain GIM3, stronger effect = lower value 0.955 | S. cerevisiae deletion strains, locus YNL233W, strain BNI4, stronger effect = lower value 0.923 | S. cerevisiae deletion strains, locus YNL250W, strain rad50, stronger effect = lower value 1.01 | S. cerevisiae deletion strains, locus YNL271C, strain bni1, stronger effect = lower value 1.02 | S. cerevisiae deletion strains, locus YNL298W, strain CLA4, stronger effect = lower value 1 | S. cerevisiae deletion strains, locus YNL307C, strain MCK1, stronger effect = lower value 0.93 | S. cerevisiae deletion strains, locus YNL322C, strain KRE1, stronger effect = lower value 1.01 | S. cerevisiae deletion strains, locus YNR052C, strain pop2, stronger effect = lower value 0.995 | S. cerevisiae deletion strains, locus YOL006C, strain TOP1, stronger effect = lower value 0.858 | S. cerevisiae deletion strains, locus YOL012C, strain htz1 1.8 | S. cerevisiae deletion strains, locus YOL147C, strain pex11, stronger effect = lower value 0.989 | S. cerevisiae deletion strains, locus YOR061W, strain CKA2, stronger effect = lower value 0.999 | S. cerevisiae deletion strains, locus YOR069W, strain VPS5, stronger effect = lower value 1 | S. cerevisiae deletion strains, locus YOR136W, strain idh2, stronger effect = lower value 0.996 | S. cerevisiae deletion strains, locus YOR144C, strain elg1, stronger effect = lower value 1 | S. cerevisiae deletion strains, locus YOR184W, strain ser1, stronger effect = lower value 0.967 | S. cerevisiae deletion strains, locus YOR316C, strain cot1, stronger effect = lower value 1 | S. cerevisiae deletion strains, locus YPL055C, strain LGE1, stronger effect = lower value 0.92 | S. cerevisiae deletion strains, locus YPL241C, strain CIN2, stronger effect = lower value 0.996 | S. cerevisiae deletion strains, locus YPR119W, strain clb2, stronger effect = lower value 1 | S. cerevisiae deletion strains, locus YPR141C, strain kar3, stronger effect = lower value 1.01 | S. cerevisiae deletion strains, locus YPR163C, strain tif3, stronger effect = lower value 0.971 | S. cerevisiae deletion strains, locus YPR167C, strain met16, stronger effect = lower value 1 | S. cerevisiae deletion strains, strain wtn01, stronger effect = lower value 0.963 | S. cerevisiae strains, strain wild type, stronger effect = lower value 0.992
